Experimental data published in PubChem BioAssay (Tox21).
Records with an inconclusive call do not appear. Entries that show only a call come without a potency. A number with no mark means an inactive call. Activity calls are given as the source filed them. Calls come from the whole dose curve; as a rule, active = well fitted curve in the direction sought with a large enough effect in the repeat runs; inconclusive = weak or mixed curves; inactive = no such curve, though single readings can be large; an effect the other way counts as inactive or inconclusive.

Columns and labels:
[1] = qHTS RealTime-Glo MT Cell Viability Assay in HEK293 cells - 8 hour (AID 1224887); note: top concentration of the series differs between compounds; nearly all actives have a fitted effect of over 50% in size
How it was run: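 Nonlytic bioluminescent viability monitoring. HEK293 at 600 cells/well with reagent; 5 h settle; compound transfer by pintool; plates held at 37 C and read at set time points.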

[2] = A CellTox Green Cytotoxicity Assay to monitor cytotoxicity in HEK293 cells - 16 hour (AID 1224888); note: nearly all actives have a fitted effect of over 35% in size
How it was run: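 Cytotoxicity was tracked continuously in HEK293 cells by a DNA-binding dye excluded from viable cells. Compounds were transferred in DMSO 5 h after seeding; fluorescence was recorded at intervals up to 40 h.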

[3] = qHTS RealTime-Glo MT Cell Viability Assay in HepG2 cells - 0 hour (AID 1224889); note: nearly all actives have a fitted effect of over 50% in size
How it was run: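 Tox21 10K library screened in qHTS format on HepG2 cells carrying RealTime-Glo reagents. Compounds were added after a 5 h preincubation, and the luminescent signal from continuous culture was measured repeatedly during 40 h treatment.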

[4] = A CellTox Green Cytotoxicity Assay to monitor cytotoxicity in HepG2 cells - 8 hour (AID 1224890); note: nearly all actives have a fitted effect of over 45% in size
How it was run: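 Real-time, homogeneous cytotoxicity readout: dead-cell DNA staining by CellTox Green in HepG2 monolayers, fluorescence measured at timed intervals up to 40 h of continuous compound exposure.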

[5] = qHTS assay to identify small molecule antagonists of the estrogen receptor alpha (ER-alpha) signaling pathway using the BG1 cell line in the presence of 0.1 nM 17-beta-estradiol - cell viability counter screen (AID 1259241); note: nearly all actives have a fitted effect of over 40% in size
How it was run: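 Viability in VM7Luc4E2 cells after 22 hr compound exposure under 0.1 nM 17beta-estradiol stimulation, by CellTiter-Fluor.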

[6] = qHTS assay to identify small molecule antagonists of the androgen receptor (AR) signaling pathway using the MDA cell line in the presence of 0.5 nM R1881 - cell viability counter screen (AID 1259242); note: nearly all actives have a fitted effect of over 45% in size
How it was run: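 Cytotoxicity toward MDA-kb2 cells is measured by CellTiter-Fluor live-cell protease fluorescence after 16 hr compound exposure at 37C in the presence of 0.5 nM R1881 stimulator.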

[7] = target: Androgen receptor (Homo sapiens) (UniProt P10275); assay: qHTS assay to identify small molecule antagonists of the androgen receptor (AR) signaling pathway using the MDA cell line in the presence of 0.5 nM R1881 (AID 1259243); note: nearly all actives have a fitted effect of over 50% in size; note: potency is the fitted concentration of half-maximal effect
How it was run: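 Steps: seed MDA-kb2 cells, incubate 5 hr at 37C; pin-transfer compounds in DMSO; add R1881 to 0.5 nM final; incubate 16 hr; add ONE-Glo, wait 30 min at room temperature; read luminescence.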

[8] = target: Estrogen receptor (Homo sapiens) (UniProt P03372); assay: qHTS assay to identify small molecule antagonists of the estrogen receptor alpha (ER-alpha) signaling pathway using the BG1 cell line in the presence of 0.1 nM 17-beta-estradiol (AID 1259244); note: nearly all actives have a fitted effect of over 50% in size
How it was run: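 After 5 days in hormone-depleted medium (charcoal-stripped serum, no phenol red), VM7Luc4E2 cells were seeded, incubated 24 h, then co-treated with compound and 0.1 nM (final) estradiol for 22 h before luminescence detection.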

[9] = qHTS assay to identify small molecule HDAC inhibitors (AID 1259364); note: top concentration of the series differs between compounds; nearly all actives have a fitted effect of over 45% in size
How it was run: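 Homogeneous cell-based luminescent assay of endogenous class I/II HDAC activity; HCT-116 cells, 2 h compound exposure, 30 min HDAC-Glo development at RT.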

Estrogen receptor (Homo sapiens), sequence (P03372 whole entry, looked up): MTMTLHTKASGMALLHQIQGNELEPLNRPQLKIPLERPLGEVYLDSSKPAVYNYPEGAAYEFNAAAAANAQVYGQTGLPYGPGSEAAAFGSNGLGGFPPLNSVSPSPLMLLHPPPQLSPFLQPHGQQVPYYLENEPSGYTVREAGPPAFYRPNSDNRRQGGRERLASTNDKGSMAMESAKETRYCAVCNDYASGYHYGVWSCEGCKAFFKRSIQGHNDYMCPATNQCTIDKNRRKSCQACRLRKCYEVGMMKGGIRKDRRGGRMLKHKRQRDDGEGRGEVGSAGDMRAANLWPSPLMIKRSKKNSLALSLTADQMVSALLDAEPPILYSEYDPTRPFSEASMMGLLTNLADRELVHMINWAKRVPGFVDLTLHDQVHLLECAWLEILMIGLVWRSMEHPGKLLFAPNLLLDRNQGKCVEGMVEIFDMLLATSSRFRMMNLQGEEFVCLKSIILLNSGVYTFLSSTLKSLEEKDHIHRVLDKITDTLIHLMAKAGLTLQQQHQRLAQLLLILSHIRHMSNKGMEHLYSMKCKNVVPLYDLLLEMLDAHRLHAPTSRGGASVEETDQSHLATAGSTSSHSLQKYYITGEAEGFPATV
Androgen receptor (Homo sapiens), sequence (P10275 whole entry, looked up): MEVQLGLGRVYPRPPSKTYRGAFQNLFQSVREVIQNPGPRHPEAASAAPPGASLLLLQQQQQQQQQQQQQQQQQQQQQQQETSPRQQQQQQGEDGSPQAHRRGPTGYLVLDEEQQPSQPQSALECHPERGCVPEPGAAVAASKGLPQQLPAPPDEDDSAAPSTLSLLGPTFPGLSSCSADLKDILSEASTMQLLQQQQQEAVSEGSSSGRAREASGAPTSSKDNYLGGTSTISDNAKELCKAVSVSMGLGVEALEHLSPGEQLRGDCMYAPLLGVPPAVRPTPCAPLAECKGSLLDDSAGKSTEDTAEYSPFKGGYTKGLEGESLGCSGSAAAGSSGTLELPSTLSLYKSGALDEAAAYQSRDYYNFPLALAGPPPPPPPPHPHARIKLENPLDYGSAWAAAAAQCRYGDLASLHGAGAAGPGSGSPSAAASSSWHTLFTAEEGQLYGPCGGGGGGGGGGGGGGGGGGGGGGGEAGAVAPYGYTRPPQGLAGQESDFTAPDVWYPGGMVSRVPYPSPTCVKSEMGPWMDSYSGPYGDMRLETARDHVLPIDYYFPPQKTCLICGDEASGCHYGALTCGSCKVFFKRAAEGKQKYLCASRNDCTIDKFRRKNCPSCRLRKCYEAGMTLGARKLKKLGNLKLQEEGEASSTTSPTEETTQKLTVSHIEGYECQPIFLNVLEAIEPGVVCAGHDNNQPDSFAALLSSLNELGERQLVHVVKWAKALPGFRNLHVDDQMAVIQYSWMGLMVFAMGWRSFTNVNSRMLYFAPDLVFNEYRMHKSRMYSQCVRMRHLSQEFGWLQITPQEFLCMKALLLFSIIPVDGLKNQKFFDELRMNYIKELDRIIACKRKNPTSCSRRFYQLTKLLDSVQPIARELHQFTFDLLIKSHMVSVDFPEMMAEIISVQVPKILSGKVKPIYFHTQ

SMILES | outcome [1] | Potency [2] | Potency [3] | Potency [4] | outcome [5] | outcome [6] | Potency [7] | outcome [8] | Potency [9]
O=C(c1ccccc1)c1cccc(O)c1 | inactive | inactive | inactive | inactive | inactive | inactive | 27.7 µM (active) | inactive | inactive
O=C1CCCc2c(O)cccc21 | inactive | inactive | inactive | inactive | inactive | inactive | inactive | inactive | inactive
CCc1ncc(C)[nH]1 | inactive | inactive | inactive | inactive | inactive | inactive | inactive | – | inactive
CC(C)c1cc(C(C)C)cc(C(C)C)c1 | inactive | inactive | inactive | inactive | inactive | inactive | – | inactive | –
CCCCCCCCC1CO1 (stereo not given) | inactive | inactive | inactive | inactive | inactive | inactive | inactive | – | –
CCOC(=O)CC(C(C)=O)C(C)=O | inactive | inactive | inactive | inactive | inactive | inactive | – | inactive | –
Cc1ccccc1C#N | inactive | inactive | inactive | inactive | inactive | inactive | – | inactive | –
COC(C)(C)CC(C)=O | inactive | inactive | inactive | inactive | inactive | inactive | inactive | – | –
CCCCCCCCCCCCCCCC/C=C/C1CC(=O)OC1=O (stereo not given) | inactive | inactive | inactive | inactive | inactive | inactive | – | – | –
CC(=O)/C=C/C=C1/C2CCC(C2)C1(C)C (stereo not given) | inactive | inactive | inactive | inactive | inactive | inactive | inactive | inactive | inactive
COC(=O)c1cc(Cl)c(NC(C)=O)cc1OC | inactive | inactive | inactive | inactive | inactive | inactive | inactive | – | inactive
CCCCCCCCCCCCCC(=O)OCC | inactive | inactive | inactive | inactive | inactive | inactive | – | inactive | inactive
CC(=O)Oc1ccc(C(C)=O)cc1 | inactive | inactive | inactive | inactive | inactive | inactive | – | inactive | inactive
